Test results from PubChem BioAssay (NCATS).
Results filed as inconclusive are left out. Active and inactive are the calls of the source. The call rests on the fitted dose curve; in most records, active means well fitted curve in the direction sought with a large enough effect; inconclusive means small, poorly fitted or top-dose-only effect, or another doubt; inactive means no such curve, though single readings can be large; an effect the other way counts as inactive or inconclusive.

Experiments:
[1] = biological target: ATP-dependent 6-phosphofructokinase (Trypanosoma brucei brucei) (UniProt O15648); experiment: qHTS Assay to Find Inhibitors of T. brucei phosphofructokinase: hit validation (AID 492961);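 further: luminescence reports ADP formed as PFK phosphorylates fructose-6-phosphate with ATP; on the % scale 0 is the no-effect control and ±100 the full control effect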
Summary of the method: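 Compounds titrated; %activity normalized to 0x and 1x enzyme controls, curve-fitted. Readout: ADP-Glo luminescence after 45 min room-temperature reaction of 1.25 nM PFK, 0.1 mM ATP, 0.5 mM F6P, pH 8.0.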

[2] = qHTS profiling for inhibitors of Plasmodium falciparum proliferation (AID 504749); further: potency means the concentration at half of the fitted maximal effect;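 on activity, negative = inhibition: 0% = DMSO vehicle and full inhibition = artemisinin control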; on all read-outs here: nearly all actives have a fitted effect of over 60% in size; details: P. falciparum in erythrocytes, SYBR Green DNA, 72 h; for activity, negative = inhibition: at 28.7 µM (top of the series)
Summary of the method: (§1)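 P. falciparum-infected erythrocytes (0.3% parasitemia, 2.5% hematocrit) incubated with compound 72 h at 37 C, 5% CO2. Parasite DNA detected by SYBR Green after lysis, overnight at room temperature; normalised to 0.29 uM artemisinin and DMSO.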

AA1029 = experiment: as above; details: P. falciparum in erythrocytes, SYBR Green DNA, 72 h; series mostly up to 28.7 µM
Summary of the method: as §1

AS120 = experiment: as above; details: P. falciparum in erythrocytes, SYBR Green DNA, 72 h; series mostly up to 28.7 µM
Summary of the method: as §1

ATS189 = experiment: as above; details: P. falciparum in erythrocytes, SYBR Green DNA, 72 h; series mostly up to 28.7 µM
Summary of the method: as §1

CP185 = experiment: as above; details: P. falciparum in erythrocytes, SYBR Green DNA, 72 h; series mostly up to 28.7 µM
Summary of the method: as §1

CP191 = experiment: as above; details: P. falciparum in erythrocytes, SYBR Green DNA, 72 h; series mostly up to 28.7 µM
Summary of the method: as §1

CP192 = experiment: as above; details: P. falciparum in erythrocytes, SYBR Green DNA, 72 h; series mostly up to 28.7 µM
Summary of the method: as §1

CP211 = experiment: as above; details: P. falciparum in erythrocytes, SYBR Green DNA, 72 h; series mostly up to 28.7 µM
Summary of the method: as §1

CP217 = experiment: as above; details: P. falciparum in erythrocytes, SYBR Green DNA, 72 h; series mostly up to 28.7 µM
Summary of the method: as §1

CP238 = experiment: as above; details: P. falciparum in erythrocytes, SYBR Green DNA, 72 h; series mostly up to 28.7 µM
Summary of the method: as §1

CP252 = experiment: as above; details: P. falciparum in erythrocytes, SYBR Green DNA, 72 h; series mostly up to 28.7 µM
Summary of the method: as §1

CP262 = experiment: as above; details: P. falciparum in erythrocytes, SYBR Green DNA, 72 h; series mostly up to 28.7 µM
Summary of the method: as §1

CP265 = experiment: as above; details: P. falciparum in erythrocytes, SYBR Green DNA, 72 h; series mostly up to 28.7 µM
Summary of the method: as §1

CP286 = experiment: as above; details: P. falciparum in erythrocytes, SYBR Green DNA, 72 h; series mostly up to 28.7 µM
Summary of the method: as §1

Dd2 = experiment: as above; details: P. falciparum in erythrocytes, SYBR Green DNA, 72 h; series mostly up to 28.7 µM
Summary of the method: as §1

ECU = experiment: as above; details: P. falciparum in erythrocytes, SYBR Green DNA, 72 h; series mostly up to 28.7 µM
Summary of the method: as §1

FAB9 = experiment: as above; details: P. falciparum in erythrocytes, SYBR Green DNA, 72 h; series mostly up to 28.7 µM
Summary of the method: as §1

N140 = experiment: as above; details: P. falciparum in erythrocytes, SYBR Green DNA, 72 h; series mostly up to 28.7 µM
Summary of the method: as §1

HB3 = experiment: as above; details: P. falciparum in erythrocytes, SYBR Green DNA, 72 h; series mostly up to 28.7 µM
Summary of the method: as §1

Sequence of ATP-dependent 6-phosphofructokinase (Trypanosoma brucei brucei) (O15648 whole entry, looked up): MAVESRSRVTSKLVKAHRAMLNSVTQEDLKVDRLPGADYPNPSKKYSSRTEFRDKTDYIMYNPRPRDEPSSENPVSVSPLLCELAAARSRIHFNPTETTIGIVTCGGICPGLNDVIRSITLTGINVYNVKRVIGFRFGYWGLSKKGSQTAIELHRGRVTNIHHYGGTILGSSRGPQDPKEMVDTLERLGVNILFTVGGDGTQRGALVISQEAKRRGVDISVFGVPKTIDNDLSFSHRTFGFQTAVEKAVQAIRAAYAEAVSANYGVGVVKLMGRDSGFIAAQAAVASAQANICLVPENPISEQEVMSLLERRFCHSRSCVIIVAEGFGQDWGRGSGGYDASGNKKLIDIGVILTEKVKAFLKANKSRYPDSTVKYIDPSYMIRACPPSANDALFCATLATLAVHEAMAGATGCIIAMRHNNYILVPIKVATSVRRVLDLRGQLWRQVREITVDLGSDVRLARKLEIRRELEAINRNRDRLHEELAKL

Nc1nc(/C(=C/CC(=O)O)C(=O)NC2C(=O)N3C(C(=O)O)=CCSC23)cs1 (stereo not given)
inactive: Potency [1] | activity, negative = inhibition ([2]; parasite line A) -3.7% | activity, negative = inhibition ([2]; parasite line B) 3.34% | Potency (AA1029) | Potency (AS120) | Potency (ATS189) | Potency (CP185) | Potency (CP191) | Potency (CP192) | Potency (CP211) | Potency (CP217) | Potency (CP238) | Potency (CP252) | Potency (CP262) | Potency (CP265) | Potency (CP286) | Potency (Dd2) | Potency (ECU) | Potency (FAB9) | Potency (N140)

NC(=O)OC[C@@H]1[C@H](NC(=O)/C(=N/OCC(=O)O)c2csc(N)n2)C(=O)N1S(=O)(=O)O
inactive: Potency [1] | activity, negative = inhibition ([2]; parasite line A) -1.72% | activity, negative = inhibition ([2]; parasite line B) 1.04% | Potency (AA1029) | Potency (AS120) | Potency (ATS189) | Potency (CP185) | Potency (CP191) | Potency (CP192) | Potency (CP211) | Potency (CP217) | Potency (CP238) | Potency (CP252) | Potency (CP262) | Potency (CP265) | Potency (CP286) | Potency (Dd2) | Potency (ECU) | Potency (HB3) | Potency (N140)
active: Potency (FAB9) 100 nM

CC[C@@]1(O)CC2CN(CCc3c([nH]c4ccccc34)[C@](C(=O)OC)(c3cc4c(cc3OC)N(C)C3[C@@](O)(C(=O)OC)C(OC(C)=O)[C@]5(CC)C=CCN6CC[C@@]43C65)C2)C1 (stereo not given in full)
inactive: Potency [1]
active: Potency ([2]; parasite line A) 2510 nM | Potency ([2]; parasite line B) 1120 nM | Potency (AA1029) 3160 nM | Potency (AS120) 2820 nM | Potency (ATS189) 3980 nM | Potency (CP185) 2240 nM | Potency (CP191) 2820 nM | Potency (CP192) 3380 nM | Potency (CP211) 2690 nM | Potency (CP217) 3550 nM | Potency (CP238) 3160 nM | Potency (CP252) 3550 nM | Potency (CP262) 1690 nM | Potency (CP265) 2240 nM | Potency (CP286) 794 nM | Potency (Dd2) 355 nM | Potency (ECU) 2510 nM | Potency (N140) 3550 nM

CN(C)CC/C=C1\c2ccccc2COc2ccc(CC(=O)O)cc21
inactive: Potency [1] | activity, negative = inhibition ([2]; parasite line A) 1.27% | activity, negative = inhibition ([2]; parasite line B) -5.49% | Potency (AA1029) | Potency (AS120) | Potency (ATS189) | Potency (CP185) | Potency (CP191) | Potency (CP192) | Potency (CP211) | Potency (CP217) | Potency (CP238) | Potency (CP252) | Potency (CP262) | Potency (CP265) | Potency (CP286) | Potency (Dd2) | Potency (ECU) | Potency (FAB9) | Potency (HB3) | Potency (N140)

CNC1C(O)C(OC2C(NC(=O)C(O)CN)CC(N)C(OC3OC(CN)C(O)C(O)C3O)C2O)OCC1(C)O (stereo not given)
inactive: Potency [1] | activity, negative = inhibition ([2]; parasite line A) 1.08% | activity, negative = inhibition ([2]; parasite line B) -10.1% | Potency (AA1029) | Potency (AS120) | Potency (ATS189) | Potency (CP185) | Potency (CP191) | Potency (CP192) | Potency (CP211) | Potency (CP217) | Potency (CP238) | Potency (CP252) | Potency (CP265) | Potency (CP286) | Potency (Dd2) | Potency (ECU) | Potency (FAB9) | Potency (HB3) | Potency (N140)

Nc1ncn(C2C[C@H](O)[C@@H](CO)O2)c(=O)n1 (stereo not given in full)
inactive: Potency [1] | activity, negative = inhibition ([2]; parasite line A) 2.14% | activity, negative = inhibition ([2]; parasite line B) -13.9% | Potency (AA1029) | Potency (AS120) | Potency (ATS189) | Potency (CP185) | Potency (CP191) | Potency (CP192) | Potency (CP211) | Potency (CP217) | Potency (CP238) | Potency (CP252) | Potency (CP262) | Potency (CP265) | Potency (CP286) | Potency (Dd2) | Potency (ECU) | Potency (FAB9) | Potency (HB3) | Potency (N140)

Cc1ccc(/C=C2/C(=O)C3(C)CCC2C3(C)C)cc1 (stereo not given)
inactive: Potency [1] | activity, negative = inhibition ([2]; parasite line A) 14.8% | activity, negative = inhibition ([2]; parasite line B) 12% | Potency (AA1029) | Potency (AS120) | Potency (ATS189) | Potency (CP185) | Potency (CP191) | Potency (CP192) | Potency (CP211) | Potency (CP217) | Potency (CP238) | Potency (CP252) | Potency (CP262) | Potency (CP265) | Potency (CP286) | Potency (Dd2) | Potency (ECU) | Potency (FAB9) | Potency (HB3) | Potency (N140)

CO[C@H]1C[C@@H]2CC[C@@H](C)[C@@](O)(O2)C(=O)C(=O)N2CCCC[C@H]2C(=O)O[C@H]([C@H](C)C[C@@H]2CC[C@@H](O)[C@H](OC)C2)CC(=O)[C@H](C)/C=C(\C)[C@@H](O)[C@@H](OC)C(=O)[C@H](C)C[C@H](C)/C=C/C=C/C=C/1C
inactive: Potency [1]
active: Potency ([2]; parasite line A) 3550 nM | Potency ([2]; parasite line B) 1780 nM | Potency (AA1029) 2510 nM | Potency (AS120) 1780 nM | Potency (ATS189) 3550 nM | Potency (CP185) 5620 nM | Potency (CP191) 2240 nM | Potency (CP192) 4780 nM | Potency (CP211) 4260 nM | Potency (CP217) 3160 nM | Potency (CP238) 3980 nM | Potency (CP252) 2820 nM | Potency (CP262) 4780 nM | Potency (CP265) 3160 nM | Potency (CP286) 5010 nM | Potency (Dd2) 2820 nM | Potency (ECU) 2510 nM | Potency (HB3) 8910 nM | Potency (N140) 1580 nM

Cc1onc(-c2c(F)cccc2Cl)c1C(=O)NC1C(=O)N2C1SC(C)(C)C2C(=O)O (stereo not given)
inactive: Potency [1] | activity, negative = inhibition ([2]; parasite line A) 3.14% | activity, negative = inhibition ([2]; parasite line B) -4.31% | Potency (AA1029) | Potency (AS120) | Potency (ATS189) | Potency (CP185) | Potency (CP191) | Potency (CP192) | Potency (CP211) | Potency (CP217) | Potency (CP238) | Potency (CP252) | Potency (CP262) | Potency (CP265) | Potency (CP286) | Potency (Dd2) | Potency (ECU) | Potency (FAB9) | Potency (HB3) | Potency (N140)

NCCCCC(N)C(=O)O (stereo not given)
inactive: Potency [1] | activity, negative = inhibition ([2]; parasite line A) -7.93% | activity, negative = inhibition ([2]; parasite line B) 13.6% | Potency (AA1029) | Potency (AS120) | Potency (ATS189) | Potency (CP185) | Potency (CP191) | Potency (CP192) | Potency (CP211) | Potency (CP217) | Potency (CP238) | Potency (CP252) | Potency (CP262) | Potency (CP265) | Potency (CP286) | Potency (Dd2) | Potency (ECU) | Potency (FAB9) | Potency (HB3) | Potency (N140)
